The values below come from PubChem BioAssay AID504546 (Broad Institute, 2011).

Molecules are shown by their SMILES. Results filed as inconclusive are left out. Unmarked numbers belong to inactive results.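 How the source made its calls: active means every repeat run fits a falling-signal curve with half-maximal potency within ten times top tested dose; inconclusive means runs disagree, or flat moderate drop, or poor fit; inactive means every run inactive, including signal moving upward.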

This experiment is described as follows: inhibition of ADP-Glo detection reagents, dose response, artefact control for CDK5 inhibitor project, biochemical, luminescence, cherry-picked samples, set 2 (AID 504546).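 Further: 0% = DMSO wells and -100% = wells lacking ADP.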 The note with it: ADP-Glo detection reagent counter screen, 5 uM ADP; series mostly up to 30 µM; activity change, negative = inhibition: at the top concentration.
On to `CN(C)N1C(N)=C(C#N)C(c2cccs2)C2=C1CCCC2=O` (stereo unspecified), for which the “activity change, negative = inhibition” value is 8.74%. The value for `O=C1NCCCc2c1oc1ccc(O)cc21` was 16.1%; that for `Cc1ccc2nc(NCc3ccccc3)c(C#N)cc2c1` was 16.2%.

Turning to `Cc1[nH][nH]c(=O)c1C(c1ccccc1[N+](=O)[O-])C(C#N)C#N` (stereo unspecified), the “activity change, negative = inhibition” value is -5.72%. The value for `Cc1nn(-c2nc3ccccc3[nH]2)c(=O)c2ccccc12` was -5.25%; that for `CC(C)n1cnc2c(Nc3cccc(F)c3)nc(NCCO)nc21` was -1.25%; that for `Cc1nn(-c2ccccn2)c2c1C(=O)CC(C)(C)C2Br` (stereo unspecified) was 13.7%. Take `Cc1nn(-c2ncccn2)c2c1C(=O)CC(C)(C)C2Br` (stereo unspecified): the “activity change, negative = inhibition” value was 5.02%.

On to `COc1ccccc1C(=O)N1CCN(c2ccccn2)CC1`, for which the “activity change, negative = inhibition” value was -2.56%. `COc1ccc(Nc2nccc(-c3cccc(N)c3)n2)cc1`: the “activity change, negative = inhibition” value was -4.84%. Regarding `CC1(C)Cc2c(ccc3ccccc23)C(=O)N1`, the “activity change, negative = inhibition” value was -9.95%. On to `COc1ccc(C(=O)N2CCN(c3ccccn3)CC2)cc1`, for which the “activity change, negative = inhibition” value was 10.2%.

Turning to `CN1CCN(C(=O)c2ccc3c(c2)NC(=O)/C(=C/c2ccccc2)S3)CC1`, the “activity change, negative = inhibition” value is 16.2%. Turning to `CC(C)n1cnc2c(N(C)c3cccc(Cl)c3)nc(N(CCO)CCO)nc21`, the “activity change, negative = inhibition” value was 12.7%. As for `COc1ccc2ccc3ccc(OC)c(OC(C)=O)c3c2c1`, the “activity change, negative = inhibition” value was 4.29%. Regarding `O=C(c1ccc(F)cc1)c1cnc(Nc2ccccc2)s1`, the “activity change, negative = inhibition” value was -8.91%.

`CC(C)n1cnc2c(Nc3ccc(F)c(Cl)c3)nc(NCCO)nc21`: the “activity change, negative = inhibition” value is -2.2%. Consider `CCCc1cc(-c2[nH]ncc2-c2ccc(C(=O)OCC)o2)c(O)cc1O`, for which the “activity change, negative = inhibition” value is 3.88%. On to `COc1cc2c(ccc3cc(OC)c(OC)c(O)c32)cc1O`, for which the “activity change, negative = inhibition” value is -0.298%. As for `CC(C)C[C@H](CO)Nc1nc(N(C)c2cccc(Cl)c2)c2ncn(C(C)C)c2n1`, the “activity change, negative = inhibition” value was 14.8%. As for `O=c1c(O)c(-c2ccc(O)c(O)c2)oc2cc(O)ccc12`, the “activity change, negative = inhibition” value was 15.9%. Take `COc1cccc(C(=O)c2sc(NC(C)C)nc2N)c1`: the “activity change, negative = inhibition” value was 6.22%. For `COc1ccc(Nc2nc(N)c(C(=O)c3ccc(F)cc3)s2)cc1`, the “activity change, negative = inhibition” value was -5.89%. The result for `Cc1ccc2nc(Cl)c(C#N)cc2c1` reads 10.7%.

Regarding `COc1cc(C(=O)N2CCN(c3ccccn3)CC2)cc(OC)c1OC`, the “activity change, negative = inhibition” value was -10.2%.

For `COc1ccc2nc(C)cc(Nc3ccc(C)cc3)c2c1`, the “activity change, negative = inhibition” value is 13.1%. As to `COc1ccc(C(=O)c2sc(Nc3ccccc3F)nc2N)cc1`, the “activity change, negative = inhibition” value was -6.41%.

With `COc1ccc2nc3c(cc2c1)c(NC(=O)c1cccs1)nn3CC(C)C`, the “activity change, negative = inhibition” value is -13%. In the case of `CC(C)n1cnc2c(NCc3ccc(S(N)(=O)=O)cc3)nc(NCc3ccc(S(N)(=O)=O)cc3)nc21`, the “activity change, negative = inhibition” value was -11.1%. With `O=C(c1ccc2c(c1)OCCO2)N1CCN(c2ccccn2)CC1`, the “activity change, negative = inhibition” value was 14.4%.

Take `CC(C)(C)C(=O)c1sc(Nc2ccccc2)nc1N`: the “activity change, negative = inhibition” value was 13.1%. As for `Cc1ccc2[nH]c(C(F)(F)F)cc(=O)c2c1`, the “activity change, negative = inhibition” value was 14.9%. For `O=C(O)CCC(=O)NCCn1c(-c2ccccc2)csc1=Nc1ccccc1`, the “activity change, negative = inhibition” value was -3.75%. The value for `Nc1ncnc2c1ncn2C1OC(CO)C(O)C1O` (stereo unspecified) was 12.3%. The value for `CCC(C)(C)C1CCc2[nH]nc(C(=O)NCCN3CCOCC3)c2C1` (stereo unspecified) was -8.52%; that for `CC(C)n1cnc2c(Nc3cccc(Cl)c3)nc(N(CCO)CCCO)nc21` was 3.17%.
